Lamin A splicing: modulators of lamin A splicing; 0.01% of 200,000 active; Potency, µM (series often up to 46.1 µM), without a hit: at the highest dose ratio change, negative = inhibition, usual class: inhibitors; HeLa LMNA splicing GFP/RFP minigene ratio, 48 h; AID 1487; active = well fitted inhibition curve with a large enough effect in the signal ratio, with a control signal flat, not every such curve was filed as active; inconclusive = small, poorly fitted or top-dose-only effect, or effect the other way, or a change in a side signal; the % refers to the signal ratio; note: % is set by controls: 0 for no effect and ±100 for the full control effect
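Read-out is the ratio of GFP to DsRed2 object intensity, acquired by 488 nm laser-scanning cytometry on HeLa lamin A-EGFP minigene reporter cells. Compound incubation 48 hrs at 37 °C in Opti-MEM with 2% FBS; DMSO 0.5% final.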
HPGD block: blocks human HPGD enzyme activity. purified HPGD, NADH fluorescence kinetic, PGE2 substrate. AID 894. 4.3% of 150,000 active. P15428. Potency, µM, for the others: top-dose activity change, negative = inhibition, hits mostly inhibitors; note: % is set by controls: 0 for no effect and ±100 for the full control effect
Target sequence (P15428 whole entry, looked up): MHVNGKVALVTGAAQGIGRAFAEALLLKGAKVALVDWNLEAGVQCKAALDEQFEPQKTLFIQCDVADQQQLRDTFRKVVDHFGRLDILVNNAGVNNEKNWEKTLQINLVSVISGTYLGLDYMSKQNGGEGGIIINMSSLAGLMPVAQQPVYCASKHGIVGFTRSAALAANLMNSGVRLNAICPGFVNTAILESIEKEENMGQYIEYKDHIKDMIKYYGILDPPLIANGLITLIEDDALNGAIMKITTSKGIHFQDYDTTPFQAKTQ
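20 nM HPGD preincubated 15 min at room temperature with compound in 50 mM Tris-HCl pH 8, 0.01% Tween 20. Started with 1 mM NAD+ and 30 uM prostaglandin E2; NADH fluorescence (360/450 nm) read 5 times over 30-s intervals, last minus first.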
HTT cytoprotect: protects HTT-Q103 PC12 cells, measured by ATP; AID 1471; 0.14% of 230,000 active; Potency, µM (doses to about 56.4 µM), without a hit: cytoprotection (ATP increase), hits mostly activators; PC12 HTT-Q103 induced, cytoprotection, ATP luminescence, 40 h; active = well fitted curve in the direction sought with a large enough effect; inconclusive = small, poorly fitted or top-dose-only effect, or another doubt; inactive = no such curve, though single readings can be large; an effect the other way counts as inactive or inconclusive; note: % of control where 0% means no effect; nearly all actives have a fitted effect of over 45% in size
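Compounds were screened for protection of PC12 cells against cell death after tebufenozide induction (100 nM final) of mutant Huntingtin exon 1 (Q103) fused to GFP.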
JMJD2E inh: inhibitors of human JMJD2E histone demethylase; JMJD2E catalytic domain, FDH-coupled NADH fluorescence (FDH is formaldehyde dehydrogenase); 1.6% of 230,000 active; Potency, µM (series often up to 57.1 µM), without a hit: at the highest dose activity change, negative = inhibition, usual class: inhibitors;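 note: 0% = wells with enzyme and -100% = buffer wells without enzyme; nearly all actives have a fitted effect of over 50% in size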
Target sequence (B2RXH2 1-337 limits assumed): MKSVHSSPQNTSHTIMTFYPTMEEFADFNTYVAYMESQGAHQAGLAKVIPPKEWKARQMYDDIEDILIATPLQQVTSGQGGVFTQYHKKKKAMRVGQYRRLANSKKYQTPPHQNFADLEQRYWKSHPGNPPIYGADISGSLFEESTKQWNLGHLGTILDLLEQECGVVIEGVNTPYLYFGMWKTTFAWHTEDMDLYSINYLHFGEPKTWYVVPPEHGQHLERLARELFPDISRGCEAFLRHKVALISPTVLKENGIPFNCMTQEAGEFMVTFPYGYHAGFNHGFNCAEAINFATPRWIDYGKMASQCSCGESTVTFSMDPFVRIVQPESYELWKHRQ
ALDH1A1 block: blocks purified human ALDH1A1 activity. P00352. Purified ALDH1A1, NADH fluorescence, propionaldehyde substrate. Potency, µM (top dose mostly 75.3 µM), for inactives: at the top dose activity, negative = inhibition, most hits filed as inhibitors. 7.3% of 220,000 active. AID 1030;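 note: plate controls were no enzyme wells and a reference inhibitor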
HttQ103 aggreg: mutant huntingtin aggregation inhibition; PC12 HttQ103-GFP aggregates, Acumen cytometry, 40 h; Potency, µM (series often up to 46.1 µM), inactives show top-dose activity change, negative = inhibition, actives largely listed as inhibitors; 1.1% of 220,000 active; active = well fitted curve in the direction sought with a large enough effect; inconclusive = small, poorly fitted or top-dose-only effect, or another doubt; inactive = no such curve, though single readings can be large; an effect the other way counts as inactive or inconclusive; note: % is set by controls: 0 for no effect and ±100 for the full control effect; nearly all actives have a fitted effect of over 60% in size
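Aggregates are detected as GFP objects 1–25 µm with signal 6 STDEV over background in lysates of induced PC12 cells. These carry Huntingtin exon 1 with 103 glutamines fused to GFP under an ecdysone promoter; compounds titrated.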
Active calls of the source: *; ? = inconclusive; · = not tested or not shown; [ ] = dose if it differs, or a comment. This is a sample that favours compounds with a hit; in the whole collection about 9.2% have one here. Unless noted, calls come from the whole dose curve; as a rule, active = well fitted inhibition curve with a large enough effect (not every such curve was filed as active); inconclusive = small, poorly fitted or top-dose-only effect, or another doubt; inactive = no such curve, though single readings can be large or run the other way. Potency is the fitted concentration of half-maximal effect.

SMILES	Lamin A splicing	HPGD block	HTT cytoprotect	JMJD2E inh	ALDH1A1 block	HttQ103 aggreg
COC(=O)[C@@]1(Cc2ccccc2)[C@H]2c3cc(C(=O)N(C)C)n(CCN4CNCC4=O)c3C[C@H]2CN1C(=O)c1ccccc1	·	-1%	15%	-19%	3%	·
CC(C)=CCCC1=CC[C@H](C(=O)O)[C@H](C(=O)O)C1	·	2%	-21%	16%	3%	·
COC(=O)[C@@]1(Cc2ccc(OC)cc2)[C@H]2c3cc(C(=O)N4CCCC4)n(CCF)c3C[C@H]2CN1C(=O)c1ccccc1	·	-7%	?	2%	5%	·
COC(=O)CC1C(=O)NCCN1C(=O)CSc1nc2ccccc2s1 (configuration not stated)	·	·	-33%	-11%	18µM*	9%
CCOC(=O)COc1cccc2c(=O)n(CC(=O)N3CCCc4ccccc43)ccc12	-11%	-7%	4%[10 µM]	-25%	?	-5%
O=C(O)c1ccccc1NS(=O)(=O)c1cccc2cccnc12	0%	3%	1%	8%	12%	-8%
O=C(CC(C(=O)O)P(=O)(c1ccccc1)c1ccccc1)c1ccccc1 (configuration not stated)	20%[46 µM]	·	4%[10 µM]	1%	16%	-11%[9.22 µM]
CCN1C(=O)[C@@H]2[C@H](C1=O)[C@@H]1C[C@H]3C(=O)N(CC)C(=O)[C@H]3[C@@H]3C1=C(C(=O)N1C(=O)O/C(=N\CC4CC4)[C@]31C)[C@@H]2C	·	-6%	-16%	-2%	7%	·
O=C(c1ccco1)N1CCC2(CCN(Cc3ccncc3)CC2)CC1	·	-8%	19%	·	?	·
O=C(Cn1c(=O)nc(-c2ccccc2F)c2cc(Cl)ccc21)N1CCN(c2ccccc2F)CC1	-11%[46 µM]	·	·	·	·	·
O=c1c(Cl)c(N2CCN(c3ccc(F)cc3)CC2)cnn1C12CC3CC(CC(C3)C1)C2	-7%	-13%	24%[10 µM]	-6%	?	-14%
CCC(=O)Nc1cccc(NC(=S)NC(=O)c2ccccc2Cl)c1	-16%	-5%	-30%	-2%	2%	-13%
O=C1c2ccccc2-c2c1cccc2C(=O)N1CCCCC1	-10%	0%	17%[10 µM]	6%	-4%	-11%
CCOC(=O)c1c(NC(=O)c2ccco2)sc2c1CCCC2	5%	?	3%	?	?	6%
CCOc1ccc(S(=O)(=O)Nc2ccc(S(=O)(=O)N3CCCC3)cc2)cc1	-11%	-7%	-20%	7%	3.2µM*	-4%
COc1ccc(Nc2nc(N)nc(CSc3nccc(C)n3)n2)cc1	2%	0%	1%	12%	-6%	8%
COC(C/C=C\[C@@H](O)COCc1ccccc1)OC	·	·	13%[10 µM]	-6%	·	16%[9.22 µM]
CCCCN1C(=O)c2ccc(C(=O)NCCN3C(=O)S/C(=C\c4cccnc4)C3=O)cc2C1=O	?	-16%	-17%[10 µM]	3%	1.3µM*	-8%
COc1ccc(NC(=S)NNC(=S)Nc2cccc(C(F)(F)F)c2)cc1	·	·	-1%[10 µM]	4%	0.45µM*	-4%[9.22 µM]
CCC(C)NC(=O)C1CCC(=O)N(c2cc(OC)c(OC)c(OC)c2)C1c1ccc(OC)cc1 (configuration not stated)	-7%	-11%	7%[10 µM]	3%	-4%	-14%
CCOc1ccc(CCNC(=O)C2CCN(S(=O)(=O)N3CCC(C)CC3)CC2)cc1OCC	0%	-8%	·	-10%	?	1%
O=C1C(Cl)=C(NCCN2CCOCC2)C(=O)c2ncccc21	·	-16%	-90%	29%	14%	·
CCOc1cc(/C=C2/C(=O)N(c3ccccc3)N=C2C)ccc1OC(=O)c1cccs1	2%	20µM*	-5%	-7%	?	20%
Cc1ccc(NC(=S)Nn2cnnc2)cc1	-16%[9.22 µM]	·	-18%	-24%	3.5µM*	0%[9.22 µM]
Cc1nn(-c2ccc(N3CCOCC3)nn2)c(C)c1CCC(=O)NCc1ccc(F)cc1	8%[46 µM]	·	·	·	·	·
SMILES	Lamin A splicing	HPGD block	HTT cytoprotect	JMJD2E inh	ALDH1A1 block	HttQ103 aggreg
Cc1ccccc1-c1nn2c(=O)cc(CN3CCN(C(=O)c4ccc(C(C)(C)C)cc4)CC3)nc2s1	1%[46 µM]	·	·	·	·	·
Cc1noc(C)c1C(=O)N1CCC2(CC1)CCN(c1cccc(-c3ccccc3)c1)CC2	·	-18%	-94%	·	?	·
CN(C(=O)COC(=O)c1ccccc1SCC(=O)NC1CCCCCCC1)C1CCS(=O)(=O)C1 (configuration not stated)	1%	?	-1%[10 µM]	-4%	?	2%
O=[N+]([O-])c1ccccc1/C=N/Nc1nnc(-c2ccccc2)c(-c2ccccc2)n1	-6%	0%	17%[10 µM]	3%	0.28µM*	-7%
Cc1cccc(OCC(=O)NN2C(=O)C3C4C=CC(O4)C3C2=O)c1 (configuration not stated)	-12%[9.22 µM]	·	21%	-1%	3.2µM*	24%[9.22 µM]
Cc1c(Cl)cccc1NC(=O)CSc1cc(-c2ccccc2)ncn1	20%[46 µM]	·	·	·	·	·
Cc1cccc(NS(=O)(=O)c2cc(C(=O)NCCC3=CCCCC3)ccc2Cl)c1	6%	-10%	-74%	2%	-7%	?
CCOC(=O)c1c(NC(NC(C)=O)C(Cl)(Cl)Cl)sc(C(C)=O)c1C (configuration not stated)	1%	-20%	-46%	3%	?	?
O=c1c2ccccc2sn1-c1nccs1	?	·	-8%[10 µM]	7.9µM*	13µM*	15%
Cc1ccc2[nH]c3c(N4CCOCC4)ncnc3c2c1	?	?	-16%	?	?	?
CC(C)(C)OC(=O)NCCCC[C@H](NC(=O)c1[nH]cnc1C(=O)Nc1ccc(Cl)cc1)C(=O)OC(C)(C)C	·	·	9%[10 µM]	22µM*	·	-31%[9.22 µM]
O=C(COc1ccccc1)NCCSCc1ccco1	-7%	22µM*	16%[10 µM]	-2%	?	2%
CCOC(=O)c1c(CC(C)C)csc1NC(=O)C(C)C	25%	1%	-13%	-11%	-6%	-10%
CC(=O)N1C2(C=CC1(C)C(=O)NCc1ccc(C)o1)CCCCC2 (configuration not stated)	·	-10%	-27%	-11%	22µM*	·
O=C(Nc1nc(-c2ccc3ccccc3c2)cs1)C1CCN(S(=O)(=O)c2cccs2)CC1	?	-9%	0%[10 µM]	18µM*	-8%	-1%
COc1cc(C(=O)NC(=S)Nc2ccc3c(c2)C(=O)N(C)C3=O)cc(OC)c1OC	-7%	-4%	·	1%	1µM*	9%
CCc1ccc2c(c1)c1nnc(NN)nc1n2CC	?	?	-17%[10 µM]	-4%	2.8µM*	-2%
COc1ccc(NC(=O)c2c(C(F)(F)F)nn(C)c2SCc2ccccc2)cc1	12%	-12%	-17%	2%	8.9µM*	-8%
CCc1c(C)sc2nc(C(C)C)nc(SCC(=O)N3CCc4ccccc4C3)c12	-8%	-19%	-3%[10 µM]	-1%	-8%	3.5µM*
S=c1[nH]nc(COc2ccccc2)n1/N=C/C(Cl)=C/c1ccccc1	?	25µM*	?	8%	32µM*	?
COCCNC(=S)NNc1ccccc1[N+](=O)[O-]	·	·	-39%	-13%	25µM*	-4%
COc1ccc(C(C)=O)cc1COC(=O)c1cc(C)nc2ccccc12	?	·	4%	?	8.9µM*	14%
